Only some compounds are listed: those with a hit (about 21% of all), similar ones and a draw of the others.
Shiga toxin inh – inhibitors of Shiga toxin in Vero cells | inhibition, % at 38.7 µM | hit rate 9.2% among 290,000 | Vero cells, Shiga toxin protein synthesis inhibition reporter; in the data active = inhibition mostly above about 28%, no sharp cut-off; inactive = mostly below about 43%; note: 0% is about no effect
Pf growth 48h – P. falciparum growth inhibition at 48 hours (one generation); P. falciparum luciferase growth in erythrocytes, 48 h; Potency, µM (top dose mostly 28.7 µM), for the others: at the top dose activity change, negative = inhibition, hits mostly inhibitors; hit rate 5.9% among 310,000; note: potency is the fitted concentration of half-maximal effect; % is set by controls: 0 for no effect and ±100 for the full control effect
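A one-generation exposure of luciferase-tagged malaria parasites in RPMI 1640/Albumax erythrocyte culture, 37 C and 5% CO2. Inhibition is inferred from decreased luminescence after adding detection reagent.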
CHX counter – affects cycloheximide protein synthesis inhibition readout, counter-screen. cell reporter, cycloheximide protein synthesis inhibition counterscreen. max response, %. hit rate 12% among 300,000; in the data active = max response mostly above about 13%, no sharp cut-off; inactive = mostly below about 14%; note: read at 38.3 µM for the half of the compounds with a filed dose; 0% is about no effect
Pf growth 96h – P. falciparum growth inhibition at 96 hour, primary screen for plastid delayed-death inhibitors. P. falciparum luciferase reporter growth, 96 h. Potency, µM (titrated, usually from 28.7 µM), for inactives: top-dose activity change, negative = inhibition, hits mostly inhibitors. hit rate 6.9% among 320,000. AID 504834; note: potency is the fitted concentration of half-maximal effect; % is set by controls: 0 for no effect and ±100 for the full control effect
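Two-generation exposure (96 h) targets delayed-death phenotype. Reporter parasites carrying integrated firefly luciferase, in red cells at 2% hematocrit and 0.05% parasitemia final, kept at 37 C, 5% CO2; luminescence loss indicates inhibition.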
Active calls of the source: *; ? = inconclusive; nt = no result shown. Unless noted, calls come from the whole dose curve; as a rule, active = well fitted inhibition curve with a large enough effect; inconclusive = small, poorly fitted or top-dose-only effect, or another doubt; inactive = no such curve, though single readings can be large or run the other way.

SMILES	Shiga toxin inh	Pf growth 48h	CHX counter	Pf growth 96h
O=C(Nc1ccc(C(F)(F)F)cc1)c1cc(S(=O)(=O)NCC2COc3ccccc3O2)ccc1F (stereo not drawn)	-7	-23%	-7	?
O=C(CN1C2CCC1CC(O)(c1cccnc1)C2)Nc1ccc2c(c1)OCO2 (stereo not drawn)	-16	12%	-2	8.3µM*
Cc1ccc(C)c(C(=O)CSc2nc(N)cc(=O)[nH]2)c1	-5	12%	-1	6%
Cc1ccc(CS(=O)Cc2ccc(C(=O)N3CCN(c4ccccn4)CC3)o2)cc1 (stereo not drawn)	8	-18%	-2	34%
COc1cccc(NC(=O)CCS(=O)(=O)c2ccc(Br)cc2)c1	-4	1%	-2	18%
COc1ccc2c(c1OC)C(=O)N1C2SC[C@H]1C(=O)NC1CCCC1 (stereo partly drawn)	12	3%	-2	7%
C1CN(c2nc3nonc3nc2N2C[C@H]3CC[C@H]2C3)CCS1	-11	-2%	-2	?
CC12CCC(=O)N1C(C(=O)Nc1ccc(F)cc1)CS2 (stereo not drawn)	-3	13%	-3	0%
Cc1ccc(-c2nc(C#N)c(NCCN3CCCCC3)o2)cc1	25*	-21%	15*	-19%
CCOc1ccc(/C=C/C(=O)NCc2ccccc2)cc1	30	-27%	20*	4%
Cc1sc2ncnc(N3CCC(C(=O)N(C)CC(=O)Nc4ccccc4Br)CC3)c2c1C	-15	?	1	?
COc1cccc(C(=O)NC(=S)Nc2ccccc2N2CCCCC2)c1	25	7.4µM*	4	?
COC(=O)c1c(NC(=O)c2ccc(N(C)S(=O)(=O)c3ccc(C)cc3)cc2)sc2c1CCCC2	-10	?	-2	?
O=C(Nc1cccnc1)c1cccc(-c2cc3ccccc3oc2=O)c1	23	88%	12	?
Nc1c(S(=O)(=O)c2ccccc2)c2nc3ccccc3nc2n1/N=C/c1ccco1	-6	?	-1	?
Cc1cc(C)c(S(=O)(=O)NCc2nc3nc(C)cc(C)n3n2)c(C)c1	-5	-7%	-3	12µM*
Cc1c(CC(=O)NCCCC(=O)O)c(=O)oc2cc3oc4c(c3cc12)CCCC4	-8	2%	-3	9%
COc1ccc(C2=C(Nc3ccc(C)cc3)c3ccccc3C2=O)cc1	-13	0.83µM*	1	-15%
CCCCN(C(=O)C1CC(=O)N(c2ccc(C)cc2)C1)c1c(N)n(CCC)c(=O)[nH]c1=O (stereo not drawn)	nt	-1%	nt	12%
COc1ccc(-c2cc(C#N)nc(Cl)n2)cc1	-20	-10%	1	0%
COc1ccc(CCN=C(N)NS(=O)(=O)c2ccc(C)c(C)c2)cc1	-3	0%	-3	-1%
Cc1cc(-c2ccccc2)nc2[nH]n(-c3ccccc3)c(=O)c12	-17	1%	-4	nt
OC1(c2ccccc2)CCNC2CCCCC21 (stereo not drawn)	-6	30%	-3	10µM*
COCCNC(=O)C1CC(c2ccccc2C(F)(F)F)=NO1 (stereo not drawn)	nt	?	nt	71%
CCc1ccc2[nH]c(C(=O)Nc3ccc4c(c3)OCO4)cc2c1	47	?	19*	-11%
SMILES	Shiga toxin inh	Pf growth 48h	CHX counter	Pf growth 96h
COc1ccc(N2CCN(C(=O)c3ccccc3NC(=O)c3ccccc3)CC2)cc1	-8	22%	7	?
Cc1cc(C(=O)CN2CCCCC2)c(C)n1-c1ccc(F)cc1	56*	37%	37*	-25%
COc1ccc2cc(C(=O)NC3CCCCC3)c(=O)oc2c1	-17	11%	-1	56%
O=[N+]([O-])c1ccc(Cl)cc1CNc1ccc(F)c(F)c1	-8	3%	-1	8.3µM*
O=C(CCN1CCC(c2ccccc2)C1)c1ccc2c(c1)OCCO2 (stereo not drawn)	19	2%	13*	-5%
[O-]/[N+](=C/c1ccc(F)cc1)c1ccc(Cl)cc1	53	121%	54*	-12%
COc1ccc(C(c2c(NC(=O)c3ccco3)sc(C)c2C)N2CCOCC2)cc1OC (stereo not drawn)	nt	2.6µM*	nt	4.7µM*
CCCOc1ccc(C(=O)Nc2nc(C)c(Cc3ccc4c(c3)OCO4)s2)cc1	72*	10µM*	24*	?
COC(=O)c1ccc(COC(=O)c2cc3ccccc3oc2=O)cc1	24	10%	11*	?
COc1cn(-c2ccccc2)nc1C(=O)Nc1ccc(C)cc1	56*	?	36*	-19%
Clc1cc2nc3ccccn3c2cc1Cl	68*	22%	20*	81%
CC(=O)NCC1CCCN(Cc2cn(-c3ccccc3)nc2-c2ccc3c(c2)OCO3)C1 (stereo not drawn)	11	-30%	-3	13µM*
COc1ccc(C(=O)CC(=O)C(=O)Nc2ccccc2C(F)(F)F)cc1	5	nt	0	-10%
O=C1SC(Cc2ccccc2)C(=O)N1c1ccccc1 (stereo not drawn)	20	19%	1	5%
CC(C)Cn1c(N)c(C(=O)COC(=O)c2ccccc2Cl)c(=O)n(C)c1=O	1	-15%	1	?
CCOC(=O)c1cn(-c2c(Cl)cccc2Cl)c2cc(Cl)c([N+](=O)[O-])cc2c1=O	-16	13µM*	-5	8.3µM*
NC(=O)NC(CC(=O)NCCCc1ccccc1)c1ccccc1Cl (stereo not drawn)	-6	-3%	2	58%
COc1ccc([N+](=O)[O-])cc1-c1[nH]c(-c2ccc(C(=O)O)cc2)nc1-c1ccccc1	-9	8.3µM*	1	?
Cc1ccc(N2CCN(/N=C/c3ccccc3)CC2)cc1	4	19%	-2	25%
COc1ccc(C(=O)c2ccsc2N)cc1	51*	87%	28*	127%
CN(C)C(=O)c1ccc(Nc2ncnc3sc4c(c23)CCCCC4)cc1	-6	?	-5	?
C#Cc1ccc([C@@H]2C=C(C(=O)Nc3ccccc3)O[C@H](OCC)[C@H]2CCCO)cc1	-8	?	-2	1.9µM*
Cc1ccc(C(=O)NCCc2ccc(S(=O)(=O)N3CCCC3)cc2)cc1	10	-30%	-4	20%
COc1ccc(-c2cn(-c3ccc(C)c(C)c3)c(=S)[nH]2)cc1OC	67	13µM*	11	2%
CCCCn1c(=O)c(C(=O)Nc2ccccc2N)c(O)c2ccccc21	-5	-12%	-1	?
COC(=O)CCCC1=CC2=C(c3ccccc3)C(=O)C(C)(OC(=O)C3CCCC3)C(=O)C2=CN1Cc1ccco1 (stereo not drawn)	-6	?	-4	12µM*
CCOC(=O)C1CCCN(C(=O)CN2C(=O)NC(C)(c3ccc4ccccc4c3)C2=O)C1 (stereo not drawn)	nt	3%	nt	7%
CCCC[N+]12CCC(CC1)C(C(=O)c1cccs1)C2 (stereo not drawn)	-3	10µM*	-5	2.6µM*
CCN1C(=O)[C@H]2[C@H]3[C@H](O)[C@H](O)C/C(=N\OC[C@@H](C)[C@H](OCc4ccccc4)C(C)C)[C@@H]3CC[C@H]2C1=O	13	10µM*	-3	?

Screens deposited in PubChem BioAssay by National Center for Advancing Translational Sciences (NCATS).
